Source: PubChem BioAssay (NCI)
The panel holds about 79,000 compounds, 15% with a hit somewhere; the sample as a whole holds those more often. Values without a mark were called inactive. Activity calls are given as the source filed them. No stated cut-off is given here; in the data, active means growth inhibition above about 70%; inactive means the rest.

Assays:
[1] = NCI Yeast Anticancer Drug Screen. Data for the rad50 strain (AID 155);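 further: 0% = growth of vehicle-only cultures of the same strain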; details: S. cerevisiae rad50 strain growth inhibition, active compounds read high
Procedure, shortened: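 Vehicle-treated cultures provide the reference for the growth inhibition reported for compound-exposed, repair-deficient yeast.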

[2] = NCI Yeast Anticancer Drug Screen. Data for the mec2-1 strain (AID 157); details: S. cerevisiae mec2-1 strain, active compounds read high
Procedure, shortened: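 Strain: mec2-1 (DNA repair/cell cycle alteration). Compound exposure, then growth measured; inhibition expressed relative to vehicle.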

[3] = NCI Yeast Anticancer Drug Screen. Data for the sgs1 mgt1 strain (AID 161);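 further: 0% = growth of cultures given vehicle only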; details: S. cerevisiae sgs1 mgt1 strain, active compounds read high
Procedure, shortened: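 Read-out: growth inhibition vs vehicle controls. Cells: mutant yeast strain deficient in DNA damage repair.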

[4] = NCI Yeast Anticancer Drug Screen. Data for the cln2 rad14 strain (AID 165);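 further: 0% = growth equal to vehicle treated cultures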; details: S. cerevisiae cln2 rad14 strain, active compounds read high
Procedure, shortened: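 Compounds are applied to the cln2 rad14 yeast strain, and growth is then compared with that of vehicle-treated cultures to give inhibition.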

[5] = NCI Yeast Anticancer Drug Screen. Data for the bub3 strain (AID 167); details: S. cerevisiae bub3 mutant strain, active compounds read high
Procedure, shortened: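 Mutant yeast screening strain plus compound; vehicle-treated cultures serve as the 0% inhibition reference.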

[6] = NCI Yeast Anticancer Drug Screen. Data for the mlh1 rad18 strain (AID 175); details: S. cerevisiae mlh1 rad18 strain growth inhibition, active compounds read high
Procedure, shortened: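 Read-out is yeast growth inhibition, calculated against vehicle-only controls. The compound was applied to a strain engineered with DNA damage repair alterations.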

[7] = at 5.0 µM (retest, dose inferred, filed as 0.5)
[8] = at 50.0 µM (retest, dose inferred, filed as 5.0)

SMILES | growth inhibition [1, 7] | growth inhibition [1, 8] | growth inhibition ([1]; at 50.0 µM) | growth inhibition [2, 7] | growth inhibition [2, 8] | growth inhibition ([2]; at 50.0 µM) | growth inhibition [3, 7] | growth inhibition [3, 8] | growth inhibition ([3]; at 50.0 µM) | growth inhibition [4, 7] | growth inhibition [4, 8] | growth inhibition ([4]; at 50.0 µM) | growth inhibition [5, 7] | growth inhibition [5, 8] | growth inhibition ([5]; at 50.0 µM) | growth inhibition [6, 7] | growth inhibition [6, 8] | growth inhibition ([6]; at 50.0 µM)
CN(C)CCCN1c2cc(Cl)ccc2Sc2ccc3ccccc3c21 | 3% | 98% (active) | 99.3% (active) | 3% | 99% (active) | 99.3% (active) | 3% | 99% (active) | 99.2% (active) | 2% | 96% (active) | 98.6% (active) | 5% | 96% (active) | 99.5% (active) | 28% | 98% (active) | 99.3% (active)
CCN(CC)CCOc1c(Cl)c(Cl)c(Cl)c(Cl)c1Cl | 23% | 62% | 71.7% (active) | 15% | 77% (active) | 57.5% | 20% | 88% (active) | 86.8% (active) | -1% | 80% (active) | 48.5% | 1% | 56% | 64.2% | 7% | 80% (active) | 71.8% (active)
Cc1nc(N)sc1N=Nc1ccccc1Br | -20% | 89% (active) | 88% (active) | -11% | 97% (active) | 94.2% (active) | 0% | 93% (active) | 92.1% (active) | -5% | 62% | 91.3% (active) | -1% | 91% (active) | 95.8% (active) | 34% | 96% (active) | 95.8% (active)
Cc1cc(Cl)cc2c1OCN(C)C2 | 0% | 93% (active) | 99% (active) | 1% | 96% (active) | 99.2% (active) | 1% | 97% (active) | 98.8% (active) | -6% | 96% (active) | 99.3% (active) | -5% | 94% (active) | 99% (active) | 0% | 94% (active) | 99.5% (active)
CC(CCC(=O)O)(Nc1ccc([N+](=O)[O-])cc1[N+](=O)[O-])C(=O)O (configuration not stated) | 51% | 99% (active) | 99.2% (active) | 41% | 100% (active) | 99.6% (active) | 52% | 99% (active) | 99.1% (active) | 18% | 100% (active) | 91.9% (active) | 34% | 100% (active) | 98.8% (active) | 57% | 100% (active) | 98.8% (active)
FC(F)(F)COP1(OCC(F)(F)F)=NP(OCC(F)(F)F)(OCC(F)(F)F)=NP(c2ccccc2)(c2ccccc2)=N1 | 0% | -4% | 25.9% | -1% | -1% | 25.4% | 3% | -1% | 38.1% | 2% | -6% | 2.45% | -5% | -8% | -3.05% | 11% | 0% | 56.1%
COc1ccc(C(=O)Cn2c(C(C)=O)nc3ccccc32)cc1 | 26% | 66% | -23.6% | 18% | 36% | -21.1% | 36% | 73% (active) | -14.5% | 6% | 32% | 4% | 31% | 36% | -32.6% | 28% | 52% | -43.2%
COc1ccc2nc3cc(Cl)ccc3c(NCCCCN(C)C)c2c1 | -2% | 21% | 40.7% | 1% | 18% | 35.8% | -5% | 30% | 37.5% | 5% | 21% | 89.2% (active) | -3% | 18% | 39.6% | 0% | 21% | 31.5%
CC1NC(=O)OC1(C)c1ccccc1 (configuration not stated) | 3% | -3% | 50.5% | -5% | -12% | 9.2% | 2% | 2% | -7.5% | 1% | -4% | -35.8% | 10% | 30% | 12.1% | 12% | 1% | -20.6%
